Compound activity: PubChem BioAssay, several laboratories
Shown are actives, neighbours in structure and some others; about 3.8% of the full set was active somewhere.
tim23-1 inh = growth inhibitors of tim23-1 mutant yeast, primary screen, luminescence, uHTS | S. cerevisiae tim23-1 growth, BacTiter-Glo luminescence, 24 h | inhibition, % at 20 µM | hit rate 1.3% among 330,000 | AID 463212, 2010;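 active = growth inhibition of the mutant yeast at or above 50%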;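 note: temperature-sensitive mutant grown at 25 °C; plate controls were DMSO-treated mutant yeast for no effect and medium wells lacking yeast for full effect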
TIM10 inh = growth inhibitors of isogenic TIM10 control yeast, primary screen, counter-screen for tim10-1 yeast inhibitor project, luminescence, uHTS | S. cerevisiae TIM10 strain growth, BacTiter-Glo luminescence, 24 h | inhibition, % at 10 µM | hit rate 1.4% among 330,000;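 active = inhibition of 40% or more at the single tested concentration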;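 note: wild-type TIM10 isogenic control strain grown at permissive 25 °C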
Beta2AR agonist = beta2AR agonists driving receptor internalization, primary screen, cell-based, FAP fluorogen, flow cytometry; hit rate 0.43% among 340,000; Beta-2 adrenergic receptor (Homo sapiens), P07550; Am2.2-beta2AR cells; response, % (no concentration beside the values);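 active = response above a set limit, near 3 SD of response in nonfluorescent compounds, cut at about 42% in these data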
Target sequence (P07550 whole entry, looked up): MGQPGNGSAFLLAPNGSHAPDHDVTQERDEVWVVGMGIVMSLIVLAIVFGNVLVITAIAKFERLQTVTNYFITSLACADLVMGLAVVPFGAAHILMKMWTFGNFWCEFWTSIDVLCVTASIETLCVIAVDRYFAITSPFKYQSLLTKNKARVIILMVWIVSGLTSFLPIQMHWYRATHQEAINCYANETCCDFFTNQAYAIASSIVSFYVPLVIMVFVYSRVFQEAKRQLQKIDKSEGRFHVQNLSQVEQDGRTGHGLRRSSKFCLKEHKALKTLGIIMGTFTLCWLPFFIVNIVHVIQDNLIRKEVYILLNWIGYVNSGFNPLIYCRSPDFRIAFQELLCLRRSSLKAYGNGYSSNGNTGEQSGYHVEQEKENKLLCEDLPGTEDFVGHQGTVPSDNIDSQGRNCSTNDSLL
PfHsp90 set2 = growth inhibition of PfHsp90-expressing yeast, primary screen, antimalarial PfHsp90 inhibitor project, S. cerevisiae, BacTiter-Glo luminescence, single point, set 2 | BacTiter-Glo ATP, 48 h; yeast lacking PDR1 and PDR3 efflux regulators | inhibition, % at 9.4 µM | hit rate 0.32% among 310,000;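 active = every replicate shows inhibition above about 80%, whatever the replicate mean, limit read from the data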;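 note: 0% = DMSO neutral controls and 100% = 20 µM radicicol positive controls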
tim10-1 inh = growth inhibitors of tim10-1 mutant yeast, primary screen, luminescence, uHTS | AID 463190, 2010 | inhibition, % at 20 µM | S. cerevisiae tim10-1 ts strain growth, BacTiter-Glo, 24 h | hit rate 2.2% among 330,000;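 active = inhibition of at least 40%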;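 note: mutant grown at 25 °C; 0% = DMSO wells with yeast and 100% = wells holding no yeast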
tim10 confirm = growth inhibitors of wild-type TIM10 yeast, confirmation, counter-screen for tim10-1 synthetic lethality project, single concentration, luminescence, S. cerevisiae; shares compounds with TIM10 inh; S. cerevisiae tim10 strain growth, BacTiter-Glo luminescence, 24 h; hit rate 63% among 4,600; inhibition, % at 10 µM;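 active = inhibition of yeast growth at or above a set limit in either of two replicates at 10 µM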;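 note: this counterscreen used the strain with wild-type TIM10; 0% = yeast with DMSO and 100% = medium wells lacking yeast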
tim23-1 confirm = tim23-1 mutant yeast growth inhibitors, confirmation, luminescence, single concentration; shares compounds with tim23-1 inh; AID 463218, 2010; hit rate 83% among 4,400; S. cerevisiae tim23-1 growth, BacTiter-Glo luminescence, 24 h; inhibition, % at 20 µM;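 active = inhibition above about 39% in either of two replicate wells at 20 µM, limit read from the data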;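 note: temperature-sensitive tim23-1 mutant grown at 25 °C; 0% = DMSO wells with yeast and 100% = medium wells without yeast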
Starred values were filed as active, the others as inactive; ? = inconclusive; / = no result shown.

SMILES	tim23-1 inh	TIM10 inh	Beta2AR agonist	PfHsp90 set2	tim10-1 inh	tim10 confirm	tim23-1 confirm
O=C(N/N=C/c1ccc2c(c1)OCO2)c1cc2ccccc2o1	-2.0	-1.4	2.0	3.8	-3.4	/	/
FC(F)(F)c1cccc(NC(=S)NNC(=S)Nc2ccc(Cl)cc2)c1	64.9*	58.9*	/	/	-23.8	73.2*	10.0
O=[N+]([O-])c1ccccc1C(O)Cc1ccccn1 (centres undefined)	/	/	-4.7	-4.7	/	/	/
CN1C(=S)N(c2cccnc2)C(=O)/C1=C\c1ccc(C(C)(C)C)cc1	55.2*	55.0*	21.8	?	32.7	55.8*	46.5*
CCCn1nnc(NC(=O)c2ccc(-c3cccc(Cl)c3)o2)n1	69.0*	51.1*	-0.4	-25.9	33.9	32.0*	73.6*
O=C(Nc1nc(-c2cccs2)c(-c2ccccc2)s1)c1ccco1	55.3*	36.0	10.2	-25.7	25.6	/	62.4*
O=C(c1ccc(Cl)cc1)C(CN1CCCCC1)c1ccccc1 (centres undefined)	61.8*	57.6*	3.4	-47.6	19.0	62.7*	-44.5
S=C(Sc1ccc(Cl)cc1)Sc1ccc(Cl)cc1	73.1*	47.4*	/	/	27.6	42.4*	76.8*
COc1ccc(C/C(N)=N/OC(=O)CCc2ccccc2)cc1	72.4*	70.9*	-3.0	-21.4	23.4	82.8*	78.0*
O=C(Nc1ccc2oc(-c3ccccc3)nc2c1)c1ccco1	51.2*	63.9*	-18.0	35.6	39.2	-3.5	78.6*
O=[N+]([O-])c1ccc(O)c(/C=N/NC(=S)Nc2ccc(Cl)cc2Cl)c1	81.2*	45.7*	13.3	12.1	-2.9	43.1*	77.0*
COc1ccc(NC(=O)CN(C)C2=NS(=O)(=O)c3ccccc32)cc1Cl	11.2	-0.3	3.3	-6.2	0.2	/	/
N#CC1=C(N2CCCCC2)c2cc3c(n2C1=O)CCCC3	51.6*	44.5*	3.1	-20.9	34.1	32.7*	56.8*
CN1c2ccccc2-c2nc3ccccc3n2C1c1ccncc1 (centres undefined)	8.9	18.6	-2.9	11.3	2.0	/	/
O=Cc1ccc(OCCCOc2cccc3cccnc23)cc1	36.0	14.2	4.1	-7.8	38.7	/	/
CCOC(=O)c1cnc2c(C)c(Cl)ccc2c1NCCCN1CCOCC1	50.8*	65.3*	5.5	-12.9	33.3	59.8*	41.1*
O=C(NC(=S)N1CCN(Cc2ccc3c(c2)OCO3)CC1)c1ccc(Cl)cc1	39.6	9.2	-0.2	11.1	7.2	/	/
CN(CCOc1ccccc1)C(=O)c1ccc(Cl)c(S(=O)(=O)N2CCCCC2)c1	34.6	3.4	0.4	/	29.6	/	/
CCc1ccc(OCC(=O)N2CCN(c3ccccn3)CC2)c(Br)c1	52.7*	25.8	-19.7	-12.6	37.4	/	38.5
COc1ccccc1C(=O)Nc1nnc(-c2ccc3c(c2)CCCC3)o1	52.1*	39.3	-10.8	-42.9	24.6	/	56.4*
CC1CCN(S(=O)(=O)c2ccc(NC(=O)c3ccccc3F)cc2)CC1	51.9*	31.1	1.0	9.9	35.2	/	45.0*
O=C(NC(Nc1nc2ccc([N+](=O)[O-])cc2s1)(C(F)(F)F)C(F)(F)F)c1cccnc1	15.0	3.2	20.7	11.1	15.0	/	/
COc1ccc2oc(C)c(C(=O)c3ccccc3)c2c1	3.7	-21.3	3.5	-1.3	-8.7	/	/
NC(=O)N/N=C/c1ccccc1OCc1cccc2ccccc12	2.4	2.5	-4.2	1.5	12.4	/	/
CCOC(=O)C1=C(C(=O)OCC)N(CC)CCC1=O	/	/	-3.4	-11.5	/	/	/
CN1C[C@@H]2[C@@H]3C(=O)N(C)C(=O)[C@@H]3[C@](Cc3ccccc3)(C1=O)N2C(=O)c1ccc(F)cc1	/	/	-4.3	1.5	/	/	/
CCN(CC)C(=O)c1cc([N+](=O)[O-])cc2c1-c1ccc([N+](=O)[O-])cc1C2=C(C#N)C#N	50.6*	40.5*	37.3	-3.3	36.8	22.1	74.3*
